Experimental data reported in PubChem BioAssay (NCATS).
Several values for one entry are separate records, joined by “and”; a condition that tells them apart may be missing. Equal values may be shown once. Results filed as inconclusive are left out. Activity calls are given as the source filed them. Calls follow the shape of the dose curve; as a rule, active = well fitted inhibition curve with a large enough effect; inconclusive = small, poorly fitted or top-dose-only effect; inactive = no such curve, though single readings can be large or run the other way.

test: Primary qHTS for inhibitors of nuclear receptor binding SET domain protein 2 (NSD2) in an RCH-ACV wild type WT cells (2C) (AID 1645877); details: RCH-ACV (leukaemia line) NSD2 WT (2C) viability, CellTiter-Glo, 72 h; series mostly up to 44.9 µM; activity change, negative = cell killing: at the top concentration; also: nearly all actives have a fitted effect of over 70% in size
Source text: Assay Provider: Jonathan D. Licht, MD
University of Florida College of Medicine, Gainesville, FL
Mutations in epigenetic regulators are common in relapsed pediatric acute lymphoblastic leukemia (ALL). Here, we uncovered the mechanism underlying the relapse of ALL driven by an activating mutation of the NSD2 histone methyltransferase (p.E1099K). […] Correction of this mutation restored glucocorticoid sensitivity. The transcriptional response to glucocorticoids was blocked in NSD2 mutant cells due to depressed glucocorticoid receptor (GR) levels and the failure of glucocorticoids to autoactivate GR expression. […] Pre-treatment of NSD2 p.E1099K cell lines and PDX samples with PRC2 inhibitors reversed glucocorticoid resistance in vitro and in vivo.
High-throughput drug screening of isogenic RCH-ACV cell lines was performed at the National Center for Advancing Translational Science (NCATS), National Institutes of Health as previously described (1). Briefly, isogenic RCH-ACV NSD2 p.E1099K mutant (9B) and WT cells (2C) were plated at 500 cells/well in a 1536-well plate with a 72-hour incubation with compounds prior to addition of CellTiter-Glo to assess cell viability. NCATS libraries screened include: NPC, MIPE 5.0, Kinase and NPACT. To determine compound activity in the qHTS assay, the concentration-response data for each sample was plotted and modeled by a four-parameter logistic fit yielding IC50 and efficacy (maximal response) values. The area under the curve (AUC) of the dose-response curve ensures both efficacy (magnitude of cell killing) and potency (concentration that elicits cell killing) are accounted for in the analysis of activity.
1. Tobie D Lee, Olivia W Lee, Kyle R Brimacombe, Lu Chen, Rajarshi Guha, Sabrina Lusvarghi, Bethilehem G Tebase, Carleen Klumpp-Thomas, Robert W Robey, Suresh V Ambudkar, Min Shen, Michael M Gottesman, Matthew D Hall. A High-Throughput Screen of a Library of Therapeutics Identifies Cytotoxic Substrates of P-glycoprotein. Mol Pharmacol. 2019, Nov;96(5):629-640.
% is scaled to controls: 0 for no effect and ±100 for the full control effect; potency is read from the fitted curve at half-maximal effect.

| SMILES | Potency | activity change, negative = cell killing |
| --- | --- | --- |
| O=C(NCCCNc1nc(Nc2cccc(NC(=O)N3CCCC3)c2)ncc1I)c1cccs1 | 5.8 µM (active) |  |
| CCCCCCCCCC(=O)N[C@@H](Cc1c[nH]c2ccccc12)C(=O)N[C@H](CC(N)=O)C(=O)N[C@@H](CC(=O)O)C(=O)N[C@@H]1C(=O)NCC(=O)N[C@@H](CCCN)C(=O)N[C@@H](CC(=O)O)C(=O)N[C@H](C)C(=O)N[C@@H](CC(=O)O)C(=O)NCC(=O)N[C@H](CO)C(=O)N[C@@H]([C@@H](C)CC(=O)O)C(=O)N[C@@H](CC(=O)c2ccccc2N)C(=O)O[C@@H]1C | inactive |  |
| O=c1[nH]nc(Sc2ncc([N+](=O)[O-])s2)n1-c1ccc2c(c1)OCCO2 | 7.42 µM (active) |  |
| O=C(Cc1ccc(-c2ccc(OCCN3CCOCC3)cc2)cn1)NCc1ccccc1 | 258 nM (active) and 105 nM (active) |  |
| COc1cc(Nc2ncc(F)c(Nc3ccc4c(n3)N(COP(=O)(O)O)C(=O)C(C)(C)O4)n2)cc(OC)c1OC | 1.15 µM (active) and 5.17 µM (active) and 1.66 µM (active) |  |
| CN1CC[C@@H](c2c(O)cc(O)c3c(=O)cc(-c4ccccc4Cl)oc23)[C@@H](O)C1 | 0.332 µM (active) |  |
| O=C(CCCCCCNC(=O)c1cnc(N(c2ccccc2)c2ccccc2)nc1)NO | 365 nM (active) and 2.09 µM (active) |  |
| CC(C)CC(=O)Nc1n[nH]c2c1CN(C(=O)C1CCN(C)CC1)C2(C)C | 580 nM (active) and 590 nM (active) |  |
| CCc1cc2c(cc1N1CCC(N3CCOCC3)CC1)C(C)(C)c1[nH]c3cc(C#N)ccc3c1C2=O | 1.42 µM (active) |  |
| COc1cc2c(Oc3ccc(NC(=O)C4(C(=O)Nc5ccc(F)cc5)CC4)cc3F)ccnc2cc1OCCCN1CCOCC1 | 365 nM (active) and 833 nM (active) |  |
| COc1cc2c(Nc3ccc(NC(=O)c4ccccc4)cc3)ncnc2cc1OCCCN1CCOCC1 | 5.15 µM (active) and 934 nM (active) |  |
| Cc1cc(Nc2cc(CN3CCOCC3)c3nc(C)c(Cc4ccc(Cl)cc4F)n3n2)n[nH]1 | 2.59 µM (active) and 1.18 µM (active) |  |
| Cc1ccc(S(=O)(=O)Nc2cc(Cl)ccc2C(=O)Nc2nc(-c3ccccc3)cs2)cc1 |  | -18% (inactive) |
| CC[C@@]1(O)C(=O)OCc2c1cc1n(c2=O)Cc2cc3cc(O)ccc3nc2-1 | 0.0118 µM (active) |  |
| Nc1cc(C(F)(F)F)c(-c2cc(N3CCOCC3)nc(N3CCOCC3)n2)cn1 | 728 nM (active) and 934 nM (active) |  |
| NC(=O)c1cccc2cn(-c3ccc([C@@H]4CCCNC4)cc3)nc12 | 2.9 µM (active) and 2.35 µM (active) |  |
| O=C(c1cncc(Br)c1)N1CCC(N2CCCC2)CC1 |  | 4.22% (inactive) |
| CC(O)C1C(=O)N2C(C(=O)O)=C(SC3CNC(C(=O)N(C)C)C3)C(C)C12 (stereo not given) |  | -4.51% (inactive) |
| Cc1cc(Nc2cc(N3CCN(C)CC3)nc(Sc3ccc(NC(=O)C4CC4)cc3)n2)n[nH]1 | 0.0468 µM (active) |  |
| CC(C)(C)OC(=O)Nc1ccc(-c2cc(C(=O)NCCCCCCC(=O)NO)no2)cc1 | 1.32 µM (active) |  |

| SMILES | Potency | activity change, negative = cell killing |
| --- | --- | --- |
| COc1c(OCCCN2CCOCC2)ccc2c3n(c(=NC(=O)c4cnc(N)nc4)nc12)CCN3 | 8.4 nM (active) and 60.5 nM (active) |  |
| COc1ccc(-c2cc3c(C)nc(N)nc3n(C3CCC(OCCO)CC3)c2=O)cn1 (stereo not given) | 20.5 nM (active) and 41.7 nM (active) |  |
| c1nc2nc(Nc3ccc(N4CCOCC4)cc3)nc(NC3CCCCC3)c2[nH]1 | 563 nM (active) and 525 nM (active) |  |
| COc1ccc(C(=O)CC2(O)C(=O)Nc3c(Cl)ccc(Cl)c32)cc1 (stereo not given) | 1.83 µM (active) |  |
| CS(=O)(=O)c1ccc(-c2cnc(N)c(C(=O)Nc3ccccc3)n2)cc1 | 2.63 µM (active) |  |
| COc1cc(-c2nn(C3CCC(N4CCN(C(C)=O)CC4)CC3)c3ncnc(N)c23)ccc1NC(=O)c1cc2ccccc2n1C (stereo not given) | 258 nM (active) and 1.05 µM (active) |  |
| Clc1ccc2ncc(-c3cccc(NC4CNC4)n3)n2c1 |  | 6.38% (inactive) |
| CC[C@H](CO)Nc1nc(NCc2ccccc2)c2ncn(C(C)C)c2n1 | 13.2 µM (active) |  |
| COc1ccc(F)c(F)c1C(=O)c1cnc(NC2CCN(S(C)(=O)=O)CC2)nc1N | 325 nM (active) and 525 nM (active) |  |
| O=C(O)C1(Cc2cccc(Nc3nccs3)n2)CCC(Oc2cccc(Cl)c2F)CC1 (stereo not given) | 2.58 µM (active) and 3.72 µM (active) |  |
| COc1ccc2c(c1)CC[C@@H](CN(C)CC(=O)O)[C@H]2c1ccccc1 | inactive |  |
| COc1cc2ncn(-c3cc(OCc4ccccc4C(F)(F)F)c(C(N)=O)s3)c2cc1OC | 794 nM (active) and 1.18 µM (active) |  |
| COC(=O)Nc1nc2ccc(C(=O)c3ccc(F)cc3)cc2[nH]1 | 1.03 µM (active) and 372 nM (active) |  |
| COc1c(N2C[C@@H]3CCCN[C@H]3C2)c(F)cc2c(=O)c(C(=O)O)cn(C3CC3)c12 |  | -15.5% (inactive) |
| COc1cc2c(NC3CCN(C(C)C)CC3)nc(C3CCCCC3)nc2cc1OCCCN1CCCC1 | 11.5 µM (active) and 6.61 µM (active) |  |
| CC(C)(C)c1cc(NC(=O)Nc2ccc(-c3cn4c(n3)sc3cc(OCCN5CCOCC5)ccc34)cc2)no1 |  | -5.31% (inactive) |
| Cc1cc(C(=O)N2CCN(c3cccc(Cl)c3)CC2)n(-c2ccccc2)n1 | 1.32 µM (active) |  |
| CC(C)(C)c1cc(C(C)(C)C)c(NC(=O)c2c[nH]c3ccccc3c2=O)cc1O | 16.6 µM (active) |  |
| N#Cc1c(O)c2c(-c3ccc(-c4ccccc4O)cc3)csc2[nH]c1=O | inactive |  |
| COc1ccc2c(OCc3nnc4ccc(-c5ccccc5)nn34)ccnc2c1 |  | 6.98% (inactive) |
